Data on 66 compounds can be found in ChEMBL document CHEMBL4513216, “Probing the Open Global Health Chemical Diversity Library for Multistage-Active Starting Points for Next-Generation Antimalarials” (ACS Infect Dis, 2020).

About 2,700 (4%) of roughly 68,000 compounds showed an effect of 50% or more. This excerpt belongs to a sample that is enriched for strong results.

The experiment has as its system Plasmodium berghei. Description: Screen against P. berghei liver stage (PbLuc), transformed with Luciferase, at 2uM. Type of experiment: functional, HepG2. To be noted: tested at 2 uM.
In the case of `c1cc(-c2nnc(C3CCCN(CC4CCCCC4)C3)o2)ccn1` (stereo unspecified), the INHIBITION is 29.48%.
For the compound `CS(=O)(=O)CC1CCCN(C(=O)Cn2cccc(C(F)(F)F)c2=O)C1` (stereo unspecified), the INHIBITION is reported as 33.96%.
Regarding `Cc1noc2nc(C3CCN(CC4CCCCC4)CC3)cc(C(F)F)c12`, the INHIBITION was -7.7%.
As for `Cc1ccc(CN2CC3(CCN(S(=O)(=O)c4ccccc4)C3)C2)o1`, the figure is 31.5%; as for `CN1CCN(c2cnn(CCn3cccn3)c(=O)c2)CC1`, 26.14%; as for `COCCc1noc(CN(C)c2cc(C)ncn2)n1`, 41.63%.
As for `Cc1noc(C)c1C(=O)N1CC[C@H]2C[C@@H](c3ccncn3)O[C@@H]2C1`, the figure is 1.42%; as for `COc1ccc(C(C)NCc2c[nH]nc2C)cc1OC` (stereo unspecified), 66.4%.
As for `N#Cc1ccc(N2CCN(c3cnccn3)CC2)c(C(F)(F)F)c1`, the figure is -22.24%; as for `O=C(O)CC(NC(=O)CCCc1cccs1)c1ccc(F)cc1` (stereo unspecified), 57.2%.
Turning to `Cc1nc(C)n(CC2CCCN2CC(=O)NC2CCOCC2)n1` (stereo unspecified), the INHIBITION amounted to 32.76%.
The figure for `CC(C)Nc1nc2c(c(NC3CC3)n1)CCN(Cc1nccn1C)CC2` is 34.71%; for `CC(C)c1ccc(C(CN)N2CCc3sccc3C2)cc1` (stereo unspecified) it is 11.74%; for `c1ccc(-c2cc(CN3C[C@H]4CC[C@@H](C3)N(CC3CCC3)C4)on2)cc1` it is 34.16%.
With `CC(C)CN1CC2(CCN(C(=O)c3nc4ncccn4n3)CC2)CC1=O`, the INHIBITION stood at -47.52%.
As for `Cc1ccc(S(=O)(=O)NC(=O)CCOCc2ccccc2)s1`, the figure is 53.13%; as for `C=C(C)COc1cccc(C(=O)N(CC)Cc2nccn2C)c1`, 52.98%; as for `Cn1nc2c(cc1=O)CN(Cc1nc(C(C)(C)C)no1)CC2`, 12.91%.
`O=C(Nc1cccc(CNCc2cccs2)c1)C1CC1`: the INHIBITION is recorded as 62.82%.
Consider `CC(CNC(=O)c1cnccn1)Oc1cccc(Br)c1` (stereo unspecified), for which the INHIBITION is reported as 30.75%.
As for `Cc1ccc2c(c1)C1(CCNCC1)CC2NC1CC1` (stereo unspecified), the figure is 13.67%; as for `CCOC(=O)c1sc2ccsc2c1CNC(=O)CCOC`, 27.47%.
The figure for `CS(=O)(=O)NCc1cc(-c2cc(F)cc(F)c2)nc(N2CC[C@H](O)C2)n1` is 4.66%; for `Cc1cc(N(C)C)nc(N2CCn3c(C)nnc3C2)n1` it is 29.13%.
The figure for `Cc1nnc(CN(C)CCCOc2cccc(Cl)c2)o1` is -33.74%.
As for `N#Cc1cccc(C(=O)N2CC(c3nc(-c4cccnc4)no3)C2)c1`, the INHIBITION is reported as 25.53%.
With `CCNc1ncc(C(=O)NCCc2csc(-c3ncccn3)n2)cn1`, the INHIBITION was found to be 69.79%.
As for `c1cncc(O[C@H]2CC[C@H]3[C@H]2OCCN3C2CCCC2)c1`, the figure is -74.01%; as for `CNC(=O)C1CCCCN1C(=O)c1sc(-c2ccc(C)o2)nc1C` (stereo unspecified), 16.73%; as for `COc1c(CNC2CCN(C(=O)C(C)C)CC2)c(C(C)C)nn1C`, 11.2%.
For the compound `Cc1cccc(-c2nc(CN3CCCC3Cn3cc(C)cn3)no2)c1` (stereo unspecified), the INHIBITION was 1.36%.
As for `COCCN1CCC(Nc2c(F)cc(C#N)cc2F)CC1`, the figure is -22.01%; as for `O=C(c1ccc(O)nc1)N1CCc2ccc(O)cc2C1`, 55.39%.
As for `O=C(O)c1ccccc1CN1CCCC(Cc2ccn[nH]2)C1` (stereo unspecified), the figure is 28.66%; as for `Cc1n[nH]cc1CNC1CCN(c2ccccc2)CC1`, 7.83%; as for `Cc1ccoc1C(=O)NC1CCN(Cc2cccc3ccccc23)CC1`, 3.48%.
As for `COc1ccc(C)cc1-n1cnnc1C1CC(=O)N(C)C1` (stereo unspecified), the figure is 43.57%.
Take `O=C(Nc1ccc(F)cc1)N1CCN(Cc2noc(C3CC3)n2)CC1`: the INHIBITION worked out at 24.65%.
Regarding `Cc1noc(C)c1CN(C)Cn1c(=O)oc2ccccc21`, the INHIBITION is recorded as -5.31%.
On to `COc1cccc2c1OCC(C(=O)NCCn1nc(C)c(Cl)c1C)C2` (stereo unspecified), for which the INHIBITION is recorded as 24.36%.
`COc1ccc(C[C@@H]2CC[C@H](CN(C)C3CCN(C)CC3)O2)cc1`: the INHIBITION stood at 68.08%.
As for `Cc1cccc(-c2ncc(CNC(C)CO)cn2)c1` (stereo unspecified), the figure is -53.16%; as for `CCN1CC2(CCNCC2)COc2ccccc2S1(=O)=O`, 3%; as for `CCn1nc(C)c(NC(=O)CN2CC[C@H](CO)[C@@H](O)C2)c1C`, 7.29%.
As for `CC(C)n1nc(CN2CCCC2)c2c1CN(CC1CC1)CC2`, the INHIBITION worked out at -29%.
For the compound `CCc1nc(C)c(-c2nccn2CC2CC(=O)N(CC)C2)[nH]1` (stereo unspecified), the INHIBITION worked out at -5.65%.
On to `O=C(C1COc2ccccc2C1)N(CCO)Cc1ccccc1` (stereo unspecified), for which the INHIBITION came out at -49.31%.
As for `O=c1[nH]nc2c(S(=O)(=O)N3CCCCC3)cccn12`, the figure is 6.33%; as for `CC(CO)NS(=O)(=O)c1cccc(C(C)C)c1` (stereo unspecified), 60.13%; as for `Cc1cc(C(=O)N2CC[C@H]3C[C@H](c4ccncn4)O[C@@H]3C2)c(C)[nH]1`, -16.33%.
As to `CCCN1CCN(C(=O)c2ccn(COc3ccc(F)cc3)n2)CC1`, the INHIBITION was -15.49%.
The figure for `CC(C)(C)c1ncc(C(=O)NCCSc2ccccn2)c(O)n1` is 68.02%; for `CC(C)(C)n1ncc2c1NC(=O)CC2c1cccc(F)c1` (stereo unspecified) it is -10.58%; for `CCCn1ccnc1-c1nccn1CCC(N)=O` it is 43.44%.
With `COCc1cc(N2C[C@@H](C)[C@](O)(C3CC3)C2)ncn1`, the INHIBITION turned out to be 8.09%.
Turning to `CNC(=O)NC(=O)CN1CCN(CC(F)(F)F)CC1(C)C`, the INHIBITION is recorded as 21.03%.
As for `O=C(c1ccc(S(=O)(=O)NCC(F)F)cc1)N1CC[C@H]2CNC[C@H]21`, the figure is 26.74%; as for `NC(=O)c1ccc(OCCCN2C[C@H](C3CC3)[C@@H](N)C2)cc1`, 9.56%.
The figure for `O=C(NCCc1cccs1)[C@]12COC[C@H]1CN(c1ncccn1)C2` is 44%; for `Cc1nnc2n1CCN(CCOc1cccc(C#N)c1)C2` it is 33.82%; for `CCc1[nH]ncc1C(=O)N1CCCC(n2nc(C)cc2C)C1` (stereo unspecified) it is 12.75%.
The figure for `COCCn1cc2c(n1)C(CNS(C)(=O)=O)OCC2` (stereo unspecified) is 35.07%; for `CNC(=O)c1sccc1S(=O)(=O)NC` it is 31.27%.
Take `Cc1nc(C)n(CC2CCCN2CC(=O)Nc2ccncc2)n1` (stereo unspecified): the INHIBITION is reported as -40.36%.
Turning to `CCN1CCC2(CCC1=O)CN(c1cnc3ccccc3n1)CCN2C` (stereo unspecified), the INHIBITION worked out at -40.52%.
On to `O=C(NC1CCN(c2cc(-n3ccnc3)ncn2)CC1)c1ccncc1`, for which the INHIBITION is 29.19%.
